# The entries come from a sample that favours hits as a whole.
# RMI FANCM FP: disruptors of RMI1/RMI2 association with MM2 peptide – biochemical, fluorescence polarization, human, primary screen | RMI core complex with F-MM2 peptide; active compounds read low | RMI core complex (RMI1/RMI2) binding to FANCM MM2 peptide, human | FP signal (polarization) at 33 µM | AID 1159607, 2016 | hit rate 0.58% among 70,000; in the data active = FP signal below about 40
# Starred values were filed as active, the others as inactive; ! = a repeat was not active.
SMILES,RMI FANCM FP
Cc1ccc(-c2csc(NC(=O)c3nc4ccccc4s3)n2)o1,111
O=C(Nc1ccc(S(=O)(=O)N2CCOCC2)cc1)c1ccc(Cl)cc1,55
CCOC(=O)c1c(N)sc(C)c1-c1ccccc1,52
Cc1ccc(S(=O)(=O)N=C2C=CC(=O)C(Cl)=C2)c(C)c1,-12*
CCCCC(=O)Nc1sc2c(c1C(N)=O)CCN(C(C)=O)C2,69
O=C(C1=C(Cl)c2cccc3cccc(c23)C1=O)c1ccccc1,52
Cc1cc(C)c(C#N)c(N2CCN(c3ccccc3)CC2)n1,50
CSc1scc2c1-c1nc(SCC(=O)C(C)(C)C)ncc1CC2,58
Cn1c(/C=C(\C#N)c2nc3ccccc3s2)ccc1-c1cccc(Cl)c1,15*
Cc1ccc2c(c1)OCC(=O)N2Cc1nc(-c2ccccc2Cl)no1,64
O=C(Cn1cc(-c2nnc(-c3ccco3)o2)c2ccccc21)NCc1ccccc1,122
O=C(NC1CCCCCC1)c1ccc(=O)[nH]n1,48
CCC(C)(C)C1CCc2oc3c(cc(NS(=O)(=O)c4cccc([N+](=O)[O-])c4)c4ccccc43)c2C1 (configuration not stated),32*!
CCOC(=O)c1oc2nc3c(c(-c4cccnc4)c2c1N)CCc1ccccc1-3,37*
O=C(CSc1nc2c(-c3ccccc3)c[nH]c2c(=O)n1C1CC1)Nc1ccc2c(c1)OCCO2,80
COC(=O)C1=C(C)NC(C)=C(C(=O)OC(C)C)C1c1cccc2nonc12 (configuration not stated),58
COc1ccccc1C1Oc2ccccc2C2=C1C(c1cc(OC)c(OC)c(OC)c1)n1ncnc1N2 (configuration not stated),54
C[C@]12CC[C@@H](O)CC1CCC1C2CC[C@](C)(C(=O)O)C1/C=C1/Nc2ccccc2C1=O (some centres not stated),38
O=C(Nc1csc(-c2ccc(Oc3ccc(-c4nc(NC(=O)c5cc(Cl)sc5Cl)cs4)cc3)cc2)n1)c1cc(Cl)sc1Cl,65
CC(=O)CSc1n[nH]c(CN2c3ccccc3Sc3ccccc32)n1,56
O=C(NCc1ccc(F)cc1)C(=O)Nc1cc2c3c(c1)CCC(=O)N3CCC2,52
COc1ccc(C(=O)NCCc2ccc3c(c2)CCCN3C)c(OC)c1,61
COc1cc(O)c2c(c1)C(=O)c1cc(C)cc(O)c1C2=O,55
COCCN1CCCc2ccc(NS(=O)(=O)c3cccc(C)c3)cc21,61
O=C1NC(=S)NC(=O)C1=CN1CCc2ccccc21,110
SMILES,RMI FANCM FP
CCOC(=O)c1c(NC(=O)CN2CC(C)OC(C)C2)sc(Br)c1-c1ccc(C)cc1 (configuration not stated),61
O=C(NCc1nnc(SCc2ccc(Br)cc2)n1-c1ccccc1)c1cccs1,61
O=c1cc(CN2CCOCC2)c2cc3c(cc2o1)CCC3,57
CCCCn1c(O)c(C=Nc2ccccc2C(=O)O)c(C)c(C#N)c1=O,82
C(=N/Nc1nnc(-c2ccccc2)c(-c2ccccc2)n1)/c1ccncc1,56
O=C1Cc2ccccc2C1=C1Cc2ccccc2C1,51
COc1ccc(-c2csc3c(=O)n(Cc4ccccc4F)cnc23)cc1,66
CCOC(=O)c1sc2nc(NC(=O)Cc3ccccc3)sc2c1C,78
COc1ccc(-c2nnc3ccc(OCCNC(=O)C(F)(F)F)nn23)cc1OC,72
CSc1cccc(C(=O)Nc2nnc(-c3cc(C)ccc3C)o2)c1,52
COCCN1CCCc2ccc(NS(=O)(=O)c3ccc(C(C)(C)C)cc3)cc21,61
CC(/C=C1\SC(=S)N(CC(=O)Nc2ccc(C(=O)O)c(O)c2)C1=O)=C\c1ccccc1,19*
Cc1ccc(C)c(S(=O)(=O)Nc2ccccc2F)c1,73
S=c1[nH]cc2ccccn12,18*
CC(CNC1CCCCC1)OC(=O)c1ccccc1 (configuration not stated),19*
CCC(=O)c1ccc(OCC(O)CNC2CCCCCC2)cc1 (configuration not stated),63
O=C(CCCn1nc(-c2cccs2)ccc1=O)Nc1cccc(C(F)(F)F)c1,67
COC(=O)Nc1ccc2c(c1)NC(=O)C(C)(C)CO2,66
CC1CCN(C2=NC(=O)/C(=C\c3ccccc3)S2)CC1,58
COc1cc(Br)cc(C=Nc2ccccc2O)c1O,56
COC(=O)c1sc(-c2ccccc2)cc1NC(=O)c1ccccc1I,61
COC(OC)c1ccc2c(N)c(C(=O)Nc3ccc(C(F)(F)F)cc3)sc2n1,39*
CCCN(CCC)S(=O)(=O)c1ccc(C(=O)O/N=C(/N)c2ccc3c(c2)OCO3)cc1,78
CSC(=NC(C)(C)C)N/N=C\c1cc(Cl)cc(Cl)c1O,70
COc1ccc(C(c2c(C)[nH]c3ccccc23)c2c(C)[nH]c3ccccc23)c(OC)c1,16*
SMILES,RMI FANCM FP
CCOC(=O)/C(C#N)=C/c1ccc(OC)s1,55
CN(C)n1cccc1/C=N\NC(=O)c1cccc(C(F)(F)F)c1,56
COc1ccc(-c2c(C#N)c(N)nc3c2CN(C)CC3)c(OC)c1OC,-4*
COc1cccc(OC)c1C(=O)N[C@@H]1C(=O)N2[C@@H]1SC(C)(C)[C@@H]2C(=O)O,67
O=S(=O)(N=Cc1cc(Br)ccc1O)c1ccccc1,21*
NC(=O)SCC(=NS(=O)(=O)c1ccc(Cl)cc1)Nc1cccc2ccccc12,30*
O=C(NCC(c1cccs1)N1CCc2ccccc21)c1c(F)cccc1Cl (configuration not stated),54
Cc1ccc2nc(C)c(NC(=O)Cc3ccccc3)c(=O)n2c1,73
COc1ccc(N2CCN(C(=O)C34CCC(C)(C(=O)C3)C4(C)C)CC2)cc1 (configuration not stated),63
CC1CCc2c(sc(NC(=O)CCS(=O)(=O)c3ccc(F)cc3)c2C(N)=O)C1 (configuration not stated),79
CCc1ccc(S(=O)(=O)NCCNC(=O)c2ccc(NC(=O)C3CCCC3)cc2)s1,72
Cc1ncc(CO)c2c1Oc1[nH]c(-c3ccc(F)cc3)nc(=S)c1C2,61
COc1ccccc1C(=O)NCC(c1ccc(N(C)C)cc1)N1CCN(c2ccc(F)cc2)CC1 (configuration not stated),54
Cc1nc(-c2cccnc2)sc1-c1ccc(SCc2cccc(F)c2)nn1,71
Cc1ccc(S(=O)(=O)N=Cc2cccc([N+](=O)[O-])c2)cc1,61
N#Cc1ccc(-c2cccnc2)[nH]c1=O,58
CCOC(=O)/C=C/C(=O)Nc1sc(C)c(C)c1C(N)=O,52
CCN(CC)S(=O)(=O)c1ccc(C(=O)NCC(=O)NN)cc1,56
O=C(Cc1csc(Nc2ccc(OC(F)(F)F)cc2)n1)NCc1cccnc1,62
COC(=O)c1sccc1N/C=C(\C#N)C(=O)c1ccco1,59
CCOc1ccccc1N=c1oc2c3c4c(cc2cc1C(=O)Nc1ccccc1OC)CCCN4CCC3,33*
Cc1nc(-n2nc(-c3ccco3)cc2NC(=O)c2ccco2)[nH]c(=O)c1C,46
CC1(C)CC2C1CCC1(C)OC2(C)CCC1O (configuration not stated),-8*
O=C(CN1C(=O)/C(=C\c2cccs2)SC1=S)Nc1cccc(Br)c1,59
Fc1ccc(C(c2ccc(F)cc2)N2CCN(C/C=C/c3ccccc3)CC2)cc1,24*!
COC(=O)c1c(NC(=O)CN2CCCCCC2)sc2c1CCCC2,73
N#Cc1c(-c2ccco2)cc(-c2ccco2)[nH]c1=O,-9
CC1=C(C)CC2C(=O)N(c3ccc(O)cc3)C(=O)C2C1 (configuration not stated),59
Cn1c(=O)c2c(O)c(C=NCc3ccccc3)c(=O)n(-c3ccccc3)c2n(C)c1=O,56
CCc1cc(=O)[nH]c(SCC(=O)OC)n1,63

# High-throughput results from PubChem BioAssay.
